Test results reported in PubChem BioAssay (NCI).
About 83,000 compounds went through this panel and 20% of them were active in at least one assay; those are over-represented in the sample as a whole.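 Cells were grown in 96-well plates and exposed to the test compound at a single concentration for 48 hours; results are reported as percent growth, with values below 10 considered active.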 A number with no mark means an inactive call. Calls of active or inactive are those of the source.

Tested on: UACC-257 melanoma
Test: NCI-60 one-dose screen, 48 h (100 = growth as untreated, 0 = no growth, -100 = all killed)
Settings: 10 µM unless noted

| Compound | growth |
| --- | --- |
| Cc1cc(CSc2ccc(Cl)cc2)ccc1N | 108% |
| CC(=O)C(CO)C(=O)Nc1ccccc1 (configuration not stated) | 85.7% |
| Cc1nc2ccccc2c(=O)n1-c1cccc(OCc2cn(-c3cccc(O)c3)nn2)c1 | 94.9% |
| CCCCCCCCCCN1CC2CCCCC2C1 (configuration not stated) | 87.2% |
| CCCCN(CCC)CCCCCCCCCCN1CCCc2ccccc21 | 106% |
| C/C=C(/C)C(=O)OC1C=C(CO)C(=O)C(OC(=O)/C(C)=C\C)C1C(C)C (configuration not stated) | -48.8% (active) |
| O=C1C(Cl)=C(Nc2ccc(Nc3ccccc3)c(NC3=C(Cl)C(=O)c4ccccc4C3=O)c2)C(=O)c2ccccc21 | 79.8% |
| CN1CCN(Cc2ccc(NC(=O)c3cncc(C#Cc4c(N)ncc5ccc(F)cc45)c3)cc2C(F)(F)F)CC1 | -55.9% (active) |
| COc1cccc(CNC(=O)c2cccc(C3CC(=O)c4c(cc(OC)c(OC)c4OC)O3)c2)c1 (configuration not stated) | 67.8% |
| COC(=O)C1CC(=O)N(C(=O)Nc2ccc(Cl)cc2Cl)C1 (configuration not stated) | 96.6% |
| O=C(/C=C\c1ccc(NCc2ccc(C(=O)O)cc2)cc1)CCl | 85.6% |
| CC1(C)NC(=S)NC1=O | 106% |
| Cc1ccc(C(=O)Nc2ccc(CN3CCN(C)CC3)c(C(F)(F)F)c2)cc1C#Cc1cncc2ncccc12 | -64% (active) |
| COc1ccc(-c2nc(N)n(C(=S)Nc3ccccc3)n2)cc1 | 105% |
| O=C(O)c1ccc(-c2nn(-c3ccc(C(=O)O)cc3)cc2CNc2ccc(Br)cc2)cc1 | 101% |
| CCC(C)(C)c1ccc(OCCCCCCN2CCN(c3ccc(C)c(Cl)c3)CC2)cc1 | 110% |
| Cc1ncc(C(=O)Nc2ccc(CN3CCN(C)CC3)c(C(F)(F)F)c2)cc1C#Cc1c(N)ncc2ccccc12 | -86% (active) |
| COc1ccc2cnc(N)c(C#Cc3cc(C(=O)Nc4ccc(CN5CCN(C)CC5)c(C(F)(F)F)c4)cnc3C)c2c1 | 33.1% |
| COc1ccc(-c2nc(SCC(C)C)nc(Nc3ccc(C(=O)O)cc3)c2C#N)cc1 | 96.9% |

| Compound | growth |
| --- | --- |
| CCCCCCCCCCCCCCCCC(=O)O.CCCCCCCCCCCCCCCCCC(=O)O.CCCCCCCCCCCCCCCCCC(=O)O.CCCCCCCCCCCCCCCCCC(=O)O.CCCCCCCCCCCCCCCCCC(=O)O.CO[CH-]OC12COC1CC(O)C1(C)C(O)C(OC(C)O)C3=C(C)C(OC(=O)C(O)C([NH-])c4ccccc4)CC(O)(C(OC(=O)c4ccccc4)C21)C3(C)C.[Cu+].[Zn].[Zn].[Zn].[Zn].[Zn] (configuration not stated) | 80.6% |
| O=C1c2cc([N+](=O)[O-])ccc2-c2cc(Cl)c(NC(=O)C(F)(F)F)cc21 | 128% |
| CCCNC(=O)Oc1ccc(/C(=C(/C)Cc2ccc(OC)cc2)c2ccc(OCCN3CCCCC3)cc2)cc1 | 93.7% |
| CC(=O)CCS(=O)c1ccccc1 (configuration not stated) | 99.5% |
| N#CC1=C(N2CCOCC2)NC2c3ccccc3Sc3ccccc3N2C1=N (configuration not stated) | 108% |
| CC(C)(C)OC(=O)N1C/C(=C\c2ccccc2)C(=O)/C(=C/c2ccccc2)C1 | 91.4% |
| N#Cc1ccc(NC2c3ccccc3CC2O)cc1 (configuration not stated) | 125% |
| CC([C@H]1CCC2C3CCC4C[C@@H](N)CC[C@]4(C)C3CC[C@@]21C)N(C)C (some centres not stated) | -7.66% (active) |
| CCN(CC)c1ccc2nc3ccc(N=Nc4ccc(O)cc4)cc3[n+](-c3ccccc3)c2c1 | -1.57% (active) |
| CC(C)CSc1nc(-c2ccc(F)cc2)c(C#N)c(N2CCCCC2)n1 | 100% |
| Cc1ccc(C(=O)Nc2ccc(CN3CCN(C)CC3)c(C(F)(F)F)c2)cc1C#Cc1cnc(N)c2ccc(C#N)cc12 | 45.6% |
| CCCCCN1CCN(C(CC(=O)c2ccccc2)C(=O)c2ccccc2)CC1 (configuration not stated) | 107% |
| CN1CCN(Cc2ccc(NC(=O)c3ccc(C#Cc4c(N)ncc5ccc(F)cc45)cc3)cc2C(F)(F)F)CC1 | -58.5% (active) |
| CSC1=Nc2c(c(C)c(-c3ccccc3)n2CCCCl)C2=NC(=O)CN12 | 83.8% |
| Cc1ncc(C(=O)Nc2ccc(CN3CCN(C)CC3)c(C(F)(F)F)c2)cc1C#Cc1cnc(NC2CC2)c2ncccc12 | -65% (active) |
| Oc1ccc([S+](c2ccc(O)cc2)c2ccc(O)cc2)cc1 | 98.4% |
| Oc1ccc2ccccc2c1/C=N\Nc1ccccn1 | 12.9% |
| CCCNC(=O)Oc1ccc(/C(=C(/CC)Cc2ccccc2)c2ccc(OCCN(CC)CC)cc2)cc1 | 82.6% |
